PubChem BioAssay (EPA / NIEHS)
Results filed as inconclusive are left out. Activity calls are given as the source filed them. How the source made its calls: active means hit-call score of the fitted dose curve at least 0.9, where 1 is the maximum; inconclusive means response in the unintended direction; inactive means score below 0.9.

Biological target: Androgen Receptor/SRC-1 Co-activator, AR (gene 367) (UniProt P10275)
Experiment: OT_AR_ARSRC1_0480: Odyssey Thera (OT) 8-hour HEK293T Protein-Complementation Assay for Androgen Receptor/SRC-1 Co-activator (AID 2283354);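 further: hits raise the complementation signal above DMSO so AC50 marks enhancers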
In short: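 HEK293T cells stably expressing AR and SRC-1 fused to Venus YFP fragments, imaged 8 h after dosing. Complementation fluorescence scored as nuclear/cytoplasmic ratio at 488 nm in at least 400 cells per image; gain fitted versus DMSO.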

Sequence of Androgen Receptor/SRC-1 Co-activator, AR (gene 367) (P10275 whole entry, looked up): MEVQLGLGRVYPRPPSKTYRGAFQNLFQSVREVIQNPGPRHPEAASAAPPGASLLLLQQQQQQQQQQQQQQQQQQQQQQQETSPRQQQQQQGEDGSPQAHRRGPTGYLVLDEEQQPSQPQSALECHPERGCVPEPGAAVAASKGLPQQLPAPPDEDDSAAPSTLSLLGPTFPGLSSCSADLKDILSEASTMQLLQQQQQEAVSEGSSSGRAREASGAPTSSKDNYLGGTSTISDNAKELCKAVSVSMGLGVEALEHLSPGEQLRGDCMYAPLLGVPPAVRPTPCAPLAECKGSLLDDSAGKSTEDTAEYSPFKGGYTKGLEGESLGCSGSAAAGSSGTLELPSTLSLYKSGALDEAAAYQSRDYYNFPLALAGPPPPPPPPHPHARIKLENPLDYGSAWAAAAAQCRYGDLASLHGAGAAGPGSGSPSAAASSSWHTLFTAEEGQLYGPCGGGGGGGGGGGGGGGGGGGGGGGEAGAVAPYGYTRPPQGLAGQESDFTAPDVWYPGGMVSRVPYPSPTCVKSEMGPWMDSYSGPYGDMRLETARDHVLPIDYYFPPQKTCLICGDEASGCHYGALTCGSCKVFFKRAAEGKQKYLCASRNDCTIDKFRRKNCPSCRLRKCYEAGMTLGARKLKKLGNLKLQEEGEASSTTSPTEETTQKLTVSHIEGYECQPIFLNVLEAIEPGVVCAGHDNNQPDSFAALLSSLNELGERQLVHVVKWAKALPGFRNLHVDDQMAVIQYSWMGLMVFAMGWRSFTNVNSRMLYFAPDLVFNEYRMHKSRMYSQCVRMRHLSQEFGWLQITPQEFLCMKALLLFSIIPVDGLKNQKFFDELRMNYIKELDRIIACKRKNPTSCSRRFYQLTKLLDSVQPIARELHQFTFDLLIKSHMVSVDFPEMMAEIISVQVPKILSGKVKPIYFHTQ

Q: Which outcome does the source give for OCCO here?
A: inactive

Q: CCCCCCCCCC(=O)O was tested. Which outcome did it give?
A: inactive

Q: CCCCOC(=O)c1ccc(O)cc1 was tested. Which outcome did it give?
A: inactive

Q: For COCC(C)OCC(C)OCC(C)O (stereo not drawn), which outcome is on record?
A: inactive

Q: How did the outcome turn out when Cc1occc1C(=O)Nc1ccc(C(=O)N2CCC(F)(F)/C(=C\C(=O)N3CCC(N4CCCCC4)CC3)c3ccccc32)cc1 was run?
A: inactive

Q: Which outcome does the source give for Oc1ccc2ccccc2c1 here?
A: inactive

Q: For O=c1c(-c2ccc(O)cc2)coc2cc(O)cc(O)c12, which outcome is on record?
A: inactive

Q: How did the AC50 turn out when COc1cc(C(=O)NC2CCN(C)CC2)ccc1Nc1ncc2c(n1)N(C1CCCC1)CC(F)(F)C(=O)N2C was run?
A: 52.5 µM (active)

Q: For CCCC(=O)OCCC(C)C, which outcome is on record?
A: inactive

Biological target: rat Mineralocorticoid Receptor (MR), Nr3c2 (gene 25672) (UniProt P22199)
Experiment: NVS_NR_rMR: NovaScreen (NVS) Nuclear Receptor Binding Assay for rat Mineralocorticoid Receptor (MR) (AID 2283355)
In short: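 Cell-free radioligand binding to mineralocorticoid receptor from adrenalectomized rat brain supernatant, scintillation counting after 24 h. Primary screen in duplicate at 25 uM; actives retested in concentration series. Loss of specific binding versus DMSO.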

Sequence of rat Mineralocorticoid Receptor (MR), Nr3c2 (gene 25672) (P22199 whole entry, looked up): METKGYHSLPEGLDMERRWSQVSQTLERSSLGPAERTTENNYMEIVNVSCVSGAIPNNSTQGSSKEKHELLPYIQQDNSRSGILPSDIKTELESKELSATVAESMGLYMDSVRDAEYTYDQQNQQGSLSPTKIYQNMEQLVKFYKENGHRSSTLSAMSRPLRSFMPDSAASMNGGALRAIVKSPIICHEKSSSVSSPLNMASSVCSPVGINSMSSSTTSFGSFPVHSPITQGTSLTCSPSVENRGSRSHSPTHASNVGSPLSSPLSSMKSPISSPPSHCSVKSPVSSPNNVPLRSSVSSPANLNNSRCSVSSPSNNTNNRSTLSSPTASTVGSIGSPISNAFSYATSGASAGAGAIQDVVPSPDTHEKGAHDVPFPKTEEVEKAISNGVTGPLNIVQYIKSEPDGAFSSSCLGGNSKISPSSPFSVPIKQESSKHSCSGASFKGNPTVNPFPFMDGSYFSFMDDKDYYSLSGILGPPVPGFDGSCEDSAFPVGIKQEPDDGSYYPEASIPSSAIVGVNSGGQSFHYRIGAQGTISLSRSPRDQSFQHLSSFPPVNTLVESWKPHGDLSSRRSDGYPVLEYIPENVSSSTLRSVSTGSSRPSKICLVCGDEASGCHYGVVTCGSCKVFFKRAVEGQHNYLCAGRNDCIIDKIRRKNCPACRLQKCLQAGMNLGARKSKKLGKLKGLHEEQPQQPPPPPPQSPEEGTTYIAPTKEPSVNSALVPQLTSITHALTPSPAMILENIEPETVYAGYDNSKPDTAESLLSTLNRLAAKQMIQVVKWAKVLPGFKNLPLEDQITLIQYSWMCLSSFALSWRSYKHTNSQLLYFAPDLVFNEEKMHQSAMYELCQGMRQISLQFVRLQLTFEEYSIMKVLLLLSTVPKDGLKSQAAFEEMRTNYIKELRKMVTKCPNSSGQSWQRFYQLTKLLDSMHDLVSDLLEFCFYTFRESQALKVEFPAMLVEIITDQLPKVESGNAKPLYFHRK

Q: With O=C(O)Cc1cc(I)c(Oc2ccc(O)c(I)c2)c(I)c1 as the compound, how does the outcome read?
A: inactive

Q: Which outcome does the source give for O=CCCCC=O here?
A: inactive

Q: Which outcome does the source give for C[C@]12CC[C@@H]3c4ccc(O)cc4CC[C@H]3[C@@H]1CCC2=O here?
A: inactive

Q: With O=C(O)c1ccccc1-n1cc(C(=O)O)c(=O)c2cc(Nc3c(F)cc(F)cc3Cl)c(Cl)cc21 as the compound, how does the outcome read?
A: inactive

Q: With C[C@]12CC[C@@H]3c4ccc(O)cc4CC[C@H]3[C@@H]1CC[C@H]2O as the compound, how does the AC50 read?
A: 0.135 µM (active)

Biological target: Estrogen receptor beta (Homo sapiens) (UniProt Q92731)
Experiment: OT_ER_ERbERb_0480: Odyssey Thera (OT) 8-hour HEK293T Protein-Complementation Assay for Estrogen Receptor-beta/-beta Homodimer (AID 2283357);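 further: active means signal gain over DMSO baseline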
In short: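 Fluorescence intensity, nuclear for agonists and nuclear plus cytoplasmic for antagonists, was quantified by laser scanning cytometry versus vehicle after 8 h treatment. The cells were HEK293T stably carrying ER beta LBD fragment-complementation partners.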

Sequence of Estrogen receptor beta (Homo sapiens) (Q92731 whole entry, looked up): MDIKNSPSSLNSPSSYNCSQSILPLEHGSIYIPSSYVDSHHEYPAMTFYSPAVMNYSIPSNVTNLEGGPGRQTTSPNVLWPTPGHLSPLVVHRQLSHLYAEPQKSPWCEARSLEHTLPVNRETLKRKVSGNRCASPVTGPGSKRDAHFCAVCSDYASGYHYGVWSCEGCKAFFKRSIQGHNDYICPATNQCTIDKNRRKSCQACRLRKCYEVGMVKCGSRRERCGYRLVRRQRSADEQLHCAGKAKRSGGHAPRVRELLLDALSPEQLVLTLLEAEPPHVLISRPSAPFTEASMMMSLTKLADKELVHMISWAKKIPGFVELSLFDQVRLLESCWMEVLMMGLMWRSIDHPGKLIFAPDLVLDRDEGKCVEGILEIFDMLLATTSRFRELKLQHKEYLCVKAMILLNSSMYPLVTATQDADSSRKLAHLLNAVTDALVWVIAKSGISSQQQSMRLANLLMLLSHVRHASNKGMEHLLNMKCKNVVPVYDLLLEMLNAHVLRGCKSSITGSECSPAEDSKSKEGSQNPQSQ

Q: How did the outcome turn out when CN1C(=O)CC[C@H]1c1cccnc1 was run?
A: inactive

Q: Which outcome does the source give for O=C(O)Cn1c(=O)n(Cc2ccc(Br)cc2F)c(=O)c2ccc(Cl)cc21 here?
A: inactive

Q: With CC1=CC(=O)/C(=C(/C)O)C(=O)O1 as the compound, how does the outcome read?
A: inactive

Q: Which outcome does the source give for c1ccc2n[nH]nc2c1 here?
A: inactive
